# Bioassay records as filed in PubChem BioAssay.
# MCF10A rerep = A quantitative high throughput screen for small molecules that induce DNA re-replication in MCF 10a normal breast cells. 350,000 compounds, 2.9% hits. Potency, µM (series often up to 46.1 µM), usual class: activators. AID 624296, 2012. MCF 10A DNA re-replication, Hoechst nuclear intensity, 48 h; further: nearly all actives have a fitted effect of over 50% in size
# D3 ag = qHTS of D3 Dopamine Receptor Agonist: qHTS | max activation, % | D3R DiscoveRx beta-arrestin cells, luminescence, 90 min | 410,000 compounds, 0.58% hits; in the data active means max activation above about 30%
# Target sequence (P35462 whole entry, looked up): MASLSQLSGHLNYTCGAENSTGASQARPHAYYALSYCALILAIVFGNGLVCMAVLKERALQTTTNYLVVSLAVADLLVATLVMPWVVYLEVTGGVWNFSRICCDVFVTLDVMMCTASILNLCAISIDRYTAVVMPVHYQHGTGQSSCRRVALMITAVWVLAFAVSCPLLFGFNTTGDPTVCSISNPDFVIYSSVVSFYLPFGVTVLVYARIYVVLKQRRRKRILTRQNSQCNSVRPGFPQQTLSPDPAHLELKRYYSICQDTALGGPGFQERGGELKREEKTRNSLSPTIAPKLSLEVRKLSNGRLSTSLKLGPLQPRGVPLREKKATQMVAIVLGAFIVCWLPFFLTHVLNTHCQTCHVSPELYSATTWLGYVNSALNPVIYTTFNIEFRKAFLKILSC
#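 Agonist-mode cell screen: cells plated at 1500/well and incubated overnight at 37 °C, then exposed to library compounds for 90 min at 37 °C. Detection reagent was added for 30–60 min at room temperature, and luminescence was read.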
# KB-V1 MDR tox = qHTS assay for MDR1-selective chemotherapeutics: Primary screen using the drug-selected MDR subline cells KB-V1. KB-V1 MDR cells viability, CellTiter-Glo, 72 h. Potency, µM (series often up to 46.1 µM), actives largely listed as cytotoxic. 400,000 compounds, 3.4% hits. AID 1347076, 2019; further: nearly all actives have a fitted effect of over 60% in size
#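 Cytotoxicity via CellTiter-Glo luminescence after 72 h compound exposure at 37 degrees C. Cells: drug-selected KB-V1 line, DMEM phenol-red free plus 10% FBS. Compounds tested at multiple concentrations; normalized data fitted to concentration-effect curves.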
# SW480 rerep = A quantitative high throughput screen for small molecules that induce DNA re-replication in SW480 colon adenocarcinoma cells; SW480 DNA re-replication, Hoechst DNA content imaging, 48 h; Potency, µM (doses to about 46.1 µM), actives largely listed as activators; 340,000 compounds, 1.8% hits; AID 624297, 2012; further: nearly all actives have a fitted effect of over 55% in size
#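 Image-based DNA-content assay: after two days of treatment, nuclei were labelled with the DNA dye Hoechst and imaged, and hits were compounds raising the count of nuclei showing high fluorescence intensity.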
# D3 antag = qHTS of D3 Dopamine Receptor Antagonist: qHTS; D(3) dopamine receptor (Homo sapiens), P35462; D3R cells, DiscoveRx beta-arrestin luminescence, antagonist mode; active compounds read low; max response, negative = inhibition, %; 360,000 compounds, 2.5% hits; AID 652054, 2013; in the data active means max response below about -50%; inconclusive means no clear call, values can overlap the other calls
#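 Cells plated overnight at 1500 cells/well, then exposed to library compounds with dopamine controls for 90 minutes at 37 degrees C. DiscoveRx reagent added for 30–60 minutes at room temperature; luminescence read, quantitative HTS format.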
# KB-3-1 cytotox = qHTS assay for MDR1-selective chemotherapeutics: Primary screen using the parental adenocarcinoma cell KB-3-1 | 400,000 compounds, 1.4% hits | KB-3-1 viability, CellTiter-Glo ATP luminescence, 72 h | AID 1347075, 2019 | Potency, µM (series often up to 46.1 µM), actives largely listed as cytotoxic; further: nearly all actives have a fitted effect of over 60% in size
#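 Cells are dispensed, compounds pinned in, plates held at 37 °C for 72 h, then CellTiter-Glo is added and luminescence read after 10 minutes. Cell line: parental KB-3-1 in phenol-red-free DMEM, 10% FBS.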
# Numbers stand for hits; . = inactive; ? = inconclusive; / = no result given; ! = repeats disagree; [ ] = another dose, or the depositor's remark. Most compounds without a hit are left out; they make up all but 8.9% or so of the library. Unless noted, the call rests on the fitted dose curve; in most records, active means well fitted curve in the direction sought with a large enough effect; inconclusive means small, poorly fitted or top-dose-only effect, or another doubt; inactive means no such curve, though single readings can be large; an effect the other way counts as inactive or inconclusive.
SMILES,MCF10A rerep,D3 ag,KB-V1 MDR tox,SW480 rerep,D3 antag,KB-3-1 cytotox
Cc1nc2c3ccccc3nc(NNC(=O)CCC(=O)N3CCN(c4cc(Cl)ccc4C)CC3)n2n1,/,.,.,/,/,.
COC(=O)c1ccccc1NC(=O)CCC(=O)N1CC(C)Oc2ccc(C)cc21 (configuration not stated),.,.,.,.,.,.
Fc1ccc(-c2noc3ncnc(NC4CCCCC4)c23)cc1,/,.,.,/,/,.
Cc1nn(C)c(Oc2cccc(Cl)c2)c1C#N,.,.,.,.,.,.
CCOc1ccc(C(=O)c2cc([N+](=O)[O-])ccc2N2CCOCC2)cc1,?,.,?,0.058µM,.,0.029µM
C[C@H](c1ccccc1)N1C[C@H](COCc2ccccc2)Oc2cc(N3CC[C@@H](O)C3)ccc2S1(=O)=O,/,.,23µM,/,.,.
O=[N+]([O-])c1ccc(N/N=C/c2ccc(OCc3cccc4ccccc34)cc2)nc1,?,.,.,21µM,.,?
Cc1ccccc1C(=O)NCc1nnc(SCC(=O)N2c3ccccc3Sc3ccccc32)n1C,.,.,.,.,-64,.
CCCCC(=O)NC(c1ccc(N(CC)CC)cc1)c1ccc2cccnc2c1O (configuration not stated),?,32,?,?,.,4.6µM
O=C(Nc1ccccc1)N(Cc1cccc(Cl)c1)c1ccccn1,/,.,?,/,/,.
Cc1nn(C)c(Oc2cccc(Cl)c2)c1C(=O)Nc1ccc(F)cc1,.,.,15µM,.,.,.
Cc1ccc(S(=O)(=O)N(C)C)cc1NC(=S)NC12CC3CC(CC(C3)C1)C2,?,.,.,.,.,.
Cc1ccc(-c2nc(CSc3nc4ccccc4c(=O)n3C)cs2)cc1,?,.,11.6µM,.,.,?
COc1ccc(-c2cc(C(C)=O)c(C)n2CCC(=O)NCc2ccc(F)cc2)cc1,/,.,.,/,/,.
COCCCNC(=O)c1ccc(Cn2c(=O)c3ccccc3n(Cc3ccccc3C#N)c2=O)cc1,23µM,.,.,.,.,?
COc1ccccc1N1CCN(c2cc(C)nc3nc(-c4ccc(Cl)cc4)nn23)CC1,/,.,?,/,/,.
CC(=O)c1c(C)n([O-])c2cc(F)c(F)cc2[n+]1=O,?,.,?,?,.,16µM
CC(=O)Nc1ccc(-n2c(=O)c3ccccc3c3ccccc3c2=O)cc1,?,.,.,?,-88,.
CCC(CC)c1nnc(NC(=O)c2cccc(S(=O)(=O)N3CCc4ccccc43)c2)s1,4.6µM,.,15µM,?,.,.
CCOC(=O)C(CCc1ccccc1)NC(C)C(=O)N1Cc2cc(OC)c(OC)cc2CC1C(=O)O (configuration not stated),.,/,/,.,/,/
CCN1C=C(Cc2cccs2)C2=C(C1)C(c1cccs1)C(C#N)=C(N)O2 (configuration not stated),21µM,.,.,.,?,?
Nc1nc(NCc2ccccc2)nc(NCc2ccccc2)c1[N+](=O)[O-],.,32,16µM,.,.,.
COc1ccc(Nc2cc(C)c3cc(NC(=O)c4cc(OC)cc(OC)c4)ccc3n2)cc1,/,.,?,/,/,8.2µM
CCOc1ccc(CCNC(=O)C2CCN(Cc3nc(-c4ccccc4C)oc3C)CC2)cc1OCC,/,.,.,/,/,.
Cn1c(=O)c(-c2ccccc2)cc2ccccc21,.,47,.,.,.,.
SMILES,MCF10A rerep,D3 ag,KB-V1 MDR tox,SW480 rerep,D3 antag,KB-3-1 cytotox
Cc1nn(C)c(Oc2cccc(Cl)c2)c1C(=O)Nc1ccc(F)cc1F,.,.,18µM,.,.,.
COc1ccccc1CNC(=O)C1CCN(S(=O)(=O)c2ccc3c(c2)CCCN3C(C)=O)CC1,/,.,.,/,/,.
O=C(Cn1c2ncccc2c(=O)n1-c1ccccc1)Nc1cccc(C(F)(F)F)c1,/,.,.,/,/,.
CC(C)c1ccc(C(=O)C[N+]2(C)CCOCC2)cc1,/,/,.,/,/,.
Cn1c(-c2ccc(Cl)cc2)ccc(C#N)c1=O,.[0.0737 µM],.,5.8µM,.,.,?
Fc1ccc(C(c2nnnn2Cc2cccs2)N2CCN(c3ccccc3)CC2)cc1 (configuration not stated),.,.,?,.,.,.
CC(=O)Nc1cccc(-c2ccnc3c2CC(C)(C(=O)NCc2ccc(F)c(F)c2)O3)c1 (configuration not stated),/,.,?,/,?,15µM
Cc1ccc(-c2nc(CNC(=O)Nc3ccccc3)c(C)o2)cc1,/,.,.,/,/,.
COc1ccc(CCCc2nnc(SCC(=O)Nc3ccc(F)cc3)o2)cc1C,/,.,.,/,/,.
CCC(=O)N1CCc2cc(S(=O)(=O)N3CCN(c4ccccc4F)CC3)ccc21,/,.,.,/,/,?
Cc1ccc(NS(=O)(=O)c2cccc(C(=O)NCC(c3ccco3)N3CCCC3)c2)cc1 (configuration not stated),12µM,.,.,?,?,.
CCCC(=O)NC(c1ccc(Cl)cc1Cl)c1ccc2cccnc2c1O (configuration not stated),?,.,.,0.65µM,.,?
CCCN1CCN(C(=S)Nc2ccc([N+](=O)[O-])cc2)CC1,.,.,21µM,.,.,.
COCCNC(=O)C1=CC(c2ccc3c(c2)OCO3)=NS(=O)(=O)N1C,/,.,.,/,/,.
CCN(CC)S(=O)(=O)c1cc(C)ccc1SC,.,.,.,23µM,.,.
CC1(C(=O)NCc2cccc(Cl)c2)Cc2c(-c3ccc4c(c3)OCO4)ccnc2O1 (configuration not stated),/,.,?,/,.,?
COc1ccc(/C=C2\CN(Cc3ccccc3)C/C(=C\c3ccc(OC)c(O)c3)C2=O)cc1O,?,.,.,3.66µM,-53.4,5.17µM
Cc1ccc(CN(C(=O)COc2cccc([N+](=O)[O-])c2)c2ccccn2)o1,/,.,.,/,/,.
Cc1ccc(Cn2cc(CCC(=O)NC3CCCCC3)c3ccccc32)cc1,/,.,/,/,/,/
C=C[C@@]1(C)CC(=O)[C@]2(O)[C@@]3(C)[C@@H](O)CCC(C)(C)[C@@H]3[C@H](OC(C)=O)[C@H](O)[C@@]2(C)O1,.,.,.,.,.,.
CCOC(=O)c1oc2ccccc2c1NC(=O)COc1ccc(F)cc1,?,.,8.2µM,.,.,.
CCCn1c2ccccc2c2cnn(CC(=O)N3CCC(C)CC3)c(=O)c21,/,.,/,/,/,/
